PubChem BioAssay AID2551 (National Center for Advancing Translational Sciences (NCATS), 2010)
Screen size: about 310,000 compounds; about 17,000 (5.5%) were called active. Where a call stands in place of a potency, no number is given. Not shown: some 11% with an inconclusive outcome. Calls come from the whole dose curve; as a rule, active = well fitted inhibition curve with a large enough effect; inconclusive = small, poorly fitted or top-dose-only effect, or effect the other way; inactive = no such curve, though single readings can be large or run the other way. Many of the other results were omitted from the sample, so actives are more common in it than they were.

Target: Nuclear receptor ROR-gamma (Mus musculus) (UniProt P51450)
Sequence (P51450 whole entry, looked up): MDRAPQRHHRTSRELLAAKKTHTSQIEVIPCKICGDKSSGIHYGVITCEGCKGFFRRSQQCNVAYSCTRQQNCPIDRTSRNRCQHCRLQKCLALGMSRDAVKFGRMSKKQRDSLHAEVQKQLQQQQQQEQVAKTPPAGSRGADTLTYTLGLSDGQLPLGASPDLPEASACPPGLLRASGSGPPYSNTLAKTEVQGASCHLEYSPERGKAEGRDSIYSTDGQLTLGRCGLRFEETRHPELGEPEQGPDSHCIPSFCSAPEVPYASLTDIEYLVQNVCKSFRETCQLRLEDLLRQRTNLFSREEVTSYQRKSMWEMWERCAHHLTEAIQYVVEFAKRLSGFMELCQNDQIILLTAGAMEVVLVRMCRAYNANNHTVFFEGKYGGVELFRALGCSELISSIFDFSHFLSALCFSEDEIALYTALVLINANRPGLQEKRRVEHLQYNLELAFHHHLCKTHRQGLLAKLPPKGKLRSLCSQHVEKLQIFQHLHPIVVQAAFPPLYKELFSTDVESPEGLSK
Assay: qHTS for inhibitors of ROR gamma transcriptional activity; note: nearly all actives have a fitted effect of over 60% in size
Conditions: Drosophila S2 Gal4-RORgamma UAS-luciferase reporter, 20 h; series mostly up to 53.6 µM
Method in brief: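 Using a luciferase readout, inhibitors were identified by reduced reporter activity in Drosophila cells coexpressing a copper-inducible Gal4–ROR gamma fusion and UAS-driven Photinus luciferase, incubated 20 hr after 700 uM copper sulfate.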
Potency is the fitted concentration of half-maximal effect.

Row | SMILES | Potency
1 | Brc1ccc(OCCn2ccnc2)cc1 | inactive
2 | COc1ccc(C(=O)O)cc1S(=O)(=O)NCc1cccnc1 | inactive
3 | Cc1ccccc1-c1nc(CS(=O)(=O)CC(=O)NC(C)c2ccccc2)c(C)o1 (stereo unspecified) | inactive
4 | COc1cc(N=Cc2c(O)[nH]c3ccccc23)cc(OC)c1OC | inactive
5 | Cc1ccc(NC(=O)CSCC(=O)NC2CCCCC2)cc1 | inactive
6 | CC1CC(C)CN(CCCNC(=O)Cn2ncc3c([nH]c4ccccc43)c2=O)C1 (stereo unspecified) | inactive
7 | O=C(Nc1ccc(Cl)cc1)c1cccc(OC(=S)N2CCOCC2)c1 | inactive
8 | O=C(NCCc1ccccc1Cl)C1CCC(=O)N(CCCc2ccccc2)C1 (stereo unspecified) | inactive
9 | COc1ccc(-c2cn3ccsc3n2)cc1 | inactive
10 | COc1cc(NS(=O)(=O)c2ccc(NC(=S)NC(=O)c3ccc(Br)cc3)cc2)ncn1 | inactive
11 | COc1ccc(C(=O)NC(=S)Nc2ccc(Cl)cn2)cc1OC | 7.94 µM (active)
12 | Cc1ccc(NC(=O)C(CC(=O)O)C2CCCO2)c(C)c1 (stereo unspecified) | inactive
13 | COc1ccc(OCC(=O)Nc2ccc(N3CCC(C)CC3)cc2)cc1 | inactive
14 | CC(NC(=O)c1ccco1)c1ccc2c(c1)OCO2 (stereo unspecified) | inactive
15 | COc1ccc(Cl)cc1NS(=O)(=O)c1cccc(C(=O)NCC2CCCO2)c1 (stereo unspecified) | inactive
16 | O=C(NCc1ccccc1)C1CCN(C(=O)Cc2ccccc2)CC1 | inactive
17 | Cc1cccc(N(C)C(=O)c2cc(S(=O)(=O)N3CCCCC3)c[nH]2)c1 | inactive
18 | CS(=O)(=O)c1ccc2nc(NC(=O)c3ccc(Cl)nc3)sc2c1 | inactive
19 | Cc1cc(=O)oc2c(C)c(OCC(=O)NCCN3CCOCC3)ccc12 | inactive
20 | O=[N+]([O-])c1cccc(/C([O-])=C(/C(=S)Nc2ccccc2F)[n+]2ccccc2)c1 | 12.6 µM (active)
21 | COCCNC(=S)Nc1cc(S(=O)(=O)N2CCOCC2)ccc1N1CCCCC1 | 0.891 µM (active)
22 | CCCCn1c(CCCNC(=O)CC)nc2ccccc21 | inactive
23 | CCN(CC)S(=O)(=O)c1ccc(-c2cn3ccc(C)cc3n2)cc1 | inactive
24 | Cc1ccc(C(=O)Cn2cccn2)cc1 | inactive

Row | SMILES | Potency
25 | COc1ccc(-c2csc(-c3cccs3)n2)cc1OC | inactive
26 | COC(=O)c1ccc(CSc2ccccc2C)o1 | inactive
27 | O=S(=O)(NCc1ccccn1)c1ccc(Br)s1 | 8.91 µM (active)
28 | Cc1[nH]c2ccccc2c1C(=O)COC(=O)C(C)C | inactive
29 | O=C(CS(=O)(=O)Cc1ccccc1)NCC1CCCO1 (stereo unspecified) | inactive
30 | CCc1ccc(NC(=O)Cn2nc(C)c([N+](=O)[O-])c2C)cc1 | inactive
31 | COc1cc(/C=N/NC(=O)c2cccnc2)ccc1OC(=O)c1cccc(Br)c1 | 11.2 µM (active)
32 | COc1cc(/C=N/NC(=O)CNC(=O)c2ccncc2)ccc1OC(C)=O | inactive
33 | O=C(Cn1cc(/C=N/NC(=O)c2cccc(C(F)(F)F)c2)c2ccccc21)Nc1ccc(F)cc1 | 11.2 µM (active)
34 | Cc1cc(N/N=C\c2ccc(Br)cc2)nc(-n2nc(C)cc2C)n1 | 0.1 µM (active)
35 | O=C(/C=C/c1ccc(Cl)cc1)NCCCn1ccnc1 | inactive
36 | O=C(Nc1cccc(-c2cccc(Cl)c2)c1)C1CCN(C2CCC2)CC1 | inactive
37 | O=C(c1c(F)cccc1Cl)N1CCN(c2ccccn2)CC1 | inactive
38 | O=C1Nc2ccccc2/C1=C/c1ccnc2ccccc12 | inactive
39 | Cc1ccc(-c2ccc(/C=C(\C#N)C(N)=S)o2)c([N+](=O)[O-])c1 | 11.2 µM (active)
40 | COc1cc(/C=C2/C(=O)ON=C2C)ccc1OCc1ccccc1F | 10 µM (active)
41 | O=C(NCc1ccncc1)C1CCCN(S(=O)(=O)c2ccc(Br)cc2)C1 (stereo unspecified) | inactive
42 | O=C(NC(=O)c1ccccc1)Nc1ccccc1O | 7.08 µM (active)
43 | O=c1c2c(nc3nc[nH]n13)CCC2 | inactive
44 | O=C(O)c1cc(S(=O)(=O)NC2CCCc3ccccc32)ccc1O (stereo unspecified) | inactive
45 | OC(CNCCc1ccc(Cl)cc1Cl)COc1ccccc1 (stereo unspecified) | inactive
46 | Cc1cc(/C=N/NC(=O)CC2(C)OCCO2)c(C)n1-c1ccc(Cl)c(Cl)c1 | 17.8 µM (active)
47 | CCN1N=C(c2ccccc2)CCC1=O | inactive
48 | Cc1nc2cc3c(cc2s1)OCO3 | inactive

Row | SMILES | Potency
49 | COc1ccc(CCN2CC(C(=O)NCCN3CCNC3=O)CCC2=O)cc1 (stereo unspecified) | inactive
50 | CC(=O)Nc1cccc(Nc2nc(-c3cccs3)nc3ccccc23)c1 | inactive
51 | O=C(Cc1ccccc1Cl)N1CCOCC1 | inactive
52 | Clc1ccc(CN2CCN(/N=C/c3cccnc3)CC2)cc1 | inactive
53 | S=C(NCCc1ccccc1)Nc1ccccc1 | 3.16 µM (active)
54 | COc1cccc(CNC(=O)CCC2CCCN(C(=O)c3ccc(F)c(Cl)c3)C2)c1 (stereo unspecified) | inactive
55 | Clc1nc(NC2CCCC2)nc(N2CCOCC2)n1 | inactive
56 | O=C(CCS(=O)(=O)c1ccc2c(c1)NC(=O)CS2)NCc1ccccc1Cl | inactive
57 | COc1ccc(OC)c(C(=O)CSc2nnc(-c3cccs3)o2)c1 | 7.08 µM (active)
58 | CCOC(=O)C1(Cc2ccccc2C)CCCN(S(C)(=O)=O)C1 (stereo unspecified) | inactive
59 | COc1cccc(N2CC(C(=O)Nc3c(C)cccc3C)CC2=O)c1 (stereo unspecified) | inactive
60 | Cc1ccc(CNCc2ccc3c(c2)OCO3)c(C)c1 | inactive
61 | CCCCN(CCCC)CCCNC(=O)CN1C(=O)COc2ccc(S(=O)(=O)N3CCC(C)CC3)cc21 | inactive
62 | CCOC(=O)N1CCN(C(=S)Nc2ccc(C)cc2C)CC1 | inactive
63 | CCOc1cc(NC(=S)NCCCN(C)C)c(OCC)cc1NC(=O)C1CC1 | inactive
64 | O=C(N/N=C/c1cccc(Br)c1)c1ccc(N2CCCC2=O)cc1 | inactive
65 | COC(=O)c1ccc(CSc2ccc3nnc(-c4ccccc4)n3n2)o1 | 10 µM (active)
66 | Cc1cc(C)nc(Nc2n[nH]c(-c3ccccc3N)n2)n1 | 10 µM (active)
67 | O=C(C[n+]1cc(Br)cc2ccccc21)c1ccc(F)cc1 | inactive
68 | COc1ccc(/C=N/NC(=O)c2ccc(Cl)cc2)cc1COC(C)=O | inactive
69 | CN(CCc1ccccn1)C(=O)c1ccc(OC2CCN(Cc3ccccn3)CC2)cc1 | inactive
70 | CCN(CC)S(=O)(=O)c1cccc(-c2n[nH]c(=S)n2/N=C/c2ccc(C(=O)OC)cc2)c1 | inactive
71 | CSc1ccc(CCNC(=O)CS(=O)(=O)Cc2nc(-c3ccccc3F)oc2C)cc1 | inactive
